Sampled rows, rich in hits. Any-hit rate of the full collection: about 4.7%.
TWEAK Fn14 block: inhibitors of TWEAK-Fn14 signaling, primary screen, luciferase reporter cells, uHTS; 360,000 tested, 2% active; TWEAK-stimulated Fn14 reporter cells, luciferase luminescence, 8 h; AID 1159606, 2016; inhibition, % at 10 µM; in the data active = inhibition above about 50%
TROY signal inh: inhibitors of TROY-driven NF-kB signaling, primary screen, Q293 LMP1-TROYcd cells, NF-kB luciferase, uHTS. Q293 LMP1-TROYcd NF-kB luciferase reporter, 4 h. inhibition, % at 10 µM. 360,000 tested, 0.98% active. AID 1347056, 2019;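 active = compounds whose plate-normalised and pattern-corrected inhibition of the luciferase reporter signal at the single screening dose is 50% or more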
HSF1 inhib: HSF1 inhibitors in luciferase reporter cells, primary screen, cell-based, NIH3T3, luminescence; NIH3T3-HGL HSE-luciferase, MG132-induced, luminescence 8 h; stronger effect = lower value; activity change, negative = inhibition, % at 7.5 µM (by protocol); 300,000 tested, 0.77% active; AID 2098, 2009;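 active = more than half of replicate wells show activity change below -50%, luminescence cut by over half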;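 also: luciferase reports HSF-1 transcriptional activity via heat shock element; 0% = median of DMSO wells and -100% = zero luminescence signal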
HSP90 inh: HSP90 inhibitors, primary screen, cell lysate, luminescence | Heat shock protein HSP 90 (rabbit reticulocyte lysate; luciferase refolding) | Rabbit reticulocyte lysate, luciferase refolding luminescence, 3 h | inhibition, % at 5.6 µM | 290,000 tested, 0.91% active | AID 1789, 2009;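 active = inhibition above the screen-wide mean plus 3 SD, computed separately per campaign, cut at about 16% in these data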;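 also: 0% = DMSO wells and 100% = 60 µM geldanamycin wells; inhibitors lower the luminescence because luciferase stays unfolded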
HSF-1 act: HSF-1 activators, primary screen, NIH3T3-HGL cells, MG132 stress, luminescence, single point; AID 504408, 2011; NIH3T3-HGL HSF-1 luciferase reporter, 8 h; 100% = twice DMSO control signal; 300,000 tested, 1.7% active; activation, % at 9 µM;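 active = mean replicate activation of at least 50% with a set share of replicates each reaching 50%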;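 also: 0% = median of the neutral control wells and 100% = twice that signal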
EBV LMP1 NFkB: EBV LMP1-driven NF-kappaB luciferase reporter inhibitors, primary screen, cell-based, luminescence, single point | inhibition, % at 12.5 µM | LMP1-induced NF-kappaB luciferase reporter cells | 350,000 tested, 0.69% active | AID 504558, 2011; in the data active = inhibition above about 41%;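 also: 0% = neutral control wells and 100% = reference inhibitor control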
* hit, by the source's call; ? = inconclusive; · = no result given.

SMILES	TWEAK Fn14 block	TROY signal inh	HSF1 inhib	HSP90 inh	HSF-1 act	EBV LMP1 NFkB
Oc1ccccc1N1CCN(c2ncnc3scc(-c4ccccc4)c23)CC1	56*	41	-8	0	-7	5
O=C(CC(=O)c1ccccc1)CC(O)(C=Cc1ccccc1)c1ccccc1 (stereo not given)	0	-3	·	·	·	-1
O=C(CSc1ccccc1)Nc1cccc(NC(=O)c2ccco2)c1	-12	-14	-68*	-1	-75	1
Cn1ccnc1SCC(=O)NC12CC3CC(CC(C3)C1)C2	6	-4	-6	-3	-5	-3
O=C(CN(c1cccc(C(F)(F)F)c1)S(=O)(=O)c1ccc(Cl)c([N+](=O)[O-])c1)NCc1ccccc1Cl	21	-9	36	-1	66*	-12
CC(C)c1nc(SCC(=O)N2CCCCC2)c2c(=O)n(C)c(=O)n(C)c2n1	5	-2	·	·	·	2
COc1ccc(N=C(C)C2C(=O)c3ccccc3C2=O)cc1	64*	16	·	·	·	·
Cc1cc(C)nc(CCNC(=O)c2cc(COc3ccc(F)cc3Cl)on2)n1	-21	76*	3	-6	3	-8
C[C@H](CO)N1C[C@H](C)[C@H](CN(C)S(=O)(=O)c2ccccc2F)OCc2cnnn2CCCC1=O	-2	2	·	·	·	-4
COc1ccc(-n2nc(C(=O)NCC(=O)N3CCOCC3)c3ccccc3c2=O)cc1Cl	-13	-21	13	0	56*	-6
CCN(CC)C(=O)C1=C(C)N(Cc2ccc(OC)cc2)C(=O)C(CC(=O)NCC2CCCCC2)C1 (stereo not given)	24	-17	·	·	·	-7
O=C(CSc1ncnc2c1nnn2-c1ccc(F)cc1)NCC1CCCO1 (stereo not given)	30	19	46	5	74*	6
Cc1ccnc(NC(=O)c2ccc(C(=O)c3ccccc3)cc2)c1	88*	61*	-9	·	10	50*
Cc1ccnc(NC(=O)COc2ccccc2[N+](=O)[O-])c1	51*	7	·	1	·	14
CCNC(=O)c1cc2c(c(-c3cccc(-c4cc5ccccc5o4)c3)n1)[C@H](CCO)N(C(=O)NC(C)C)C2	53*	33	·	·	·	·
COc1ccc(NC(=O)C[C@H]2C(=O)N(C3CCCCC3)C[C@@H]2c2ccc(OC)cc2)cc1	9	-2	·	·	·	-11
CCOC(=O)Cc1csc(N/N=C/c2ccc(Cl)cc2)n1	3	-50	-5	9	8	49*
O=C1NC[C@@H](CCCCN2C[C@H](Cc3ccc(O)cc3)N(CCc3ccc(O)cc3)C(=O)C2=O)N(Cc2ccccc2)C1=O	-4	-3	·	·	·	·
CC(C)(C)OC(=O)N1CCC(NC(=O)c2[nH]c(C(F)(F)F)nc2-c2ccccc2)CC1	23	10	·	·	·	·
COc1ccc(-c2oc3c(c2C#CCCCCO)C(OCCO)CC3)cc1 (stereo not given)	19	-6	·	·	·	·
O=C(O)Cc1ccc(C(=O)c2ccc(Cl)cc2)s1	-10	1	-1	0	-10	2
CC(C)Nc1ncnc2c1ncn2[C@H]1CN(Cc2cccnc2)C[C@@H](CO)O1	-21	3	·	·	·	·
COc1ccc(N(Cc2ccccc2)C(=O)CSc2nnc(Cn3nnc4ccccc43)o2)cc1	-4	20	21	2	12	-10
COc1c(O)c(=O)n2c3ccccc3c3ccnc1c32	-15	18	-1	·	13	-6
O=C(N/N=C/c1cc(O)ccc1[N+](=O)[O-])c1ccc2c(c1)OCCO2	-6	-45	12	3	21	22
SMILES	TWEAK Fn14 block	TROY signal inh	HSF1 inhib	HSP90 inh	HSF-1 act	EBV LMP1 NFkB
Cn1c2ccccc2c2cc(/C=N/NC(=O)c3ccc(N)cc3)ccc21	-12	-14	4	3	18	7
COc1ccc(N=Cc2c(O)ccc3ccccc23)cc1	11	15	-58*	1	-65	-7
Cc1cccc(NC(=O)Cn2c(/C=C/c3ccccc3)nc3ccccc32)c1	-6	-97	42	1	55*	-11
Cc1ccc(-n2c(C)c([N+](=O)[O-])c3ccc(O)c(CN(C)C)c32)cc1	75*	51*	4	1	30	?
Cc1ccc(NC(=O)c2cccs2)cc1S(=O)(=O)Nc1cccc(Cl)c1	60*	39	3	1	0	-8
Cc1ccc(CCNC(=O)c2cc(-c3ccncc3)nc3ccccc23)cc1	-1	-6	26	-2	45	-6
CN1OC[C@@H]2CN3C(=O)N(c4ccccc4)c4ccccc4[C@@H]3C[C@@H]21	2	8	·	·	·	·
COc1ccc(-c2ccnc3cc(C(=O)O)nn23)cc1	12	11	4	-2	-4	57*
CN(C)C(=O)c1cccc(-c2cnc3c(NC=O)cc(-c4cccc(C(F)(F)F)c4)cn23)c1	63*	34	·	·	·	·
COCCN(C(=O)c1ccco1)c1nc(-c2ccccc2)cs1	-3	-4	-4	0	-2	2
CCOC(=O)c1[nH]c(C)c(C(=O)Nc2ccc(C)c(C)c2)c1C	17	-8	11	-4	12	-12
Cc1c(Br)c(C(F)(F)F)nn1CC(=O)N1CCCC1	7	8	-7	-3	-18	-9
COc1cccc(COC(=O)C2CCN(S(=O)(=O)c3ccc(C)cc3)CC2)c1OC	-17	2	-1	·	3	-7
O=c1cc[nH]c2ccc(Cl)cc12	-4	-5	-38	-2	-52	2
Cc1ccc2nc(-c3ccc(NC(=O)C(C)Sc4nncs4)cc3)sc2c1 (stereo not given)	89*	73*	-17	·	-32	20
COCCn1c(SCc2ccc(C(=O)OC)o2)nnc1-c1c[nH]c2ccccc12	-19	3	-1	1	2	47*
Cc1ccc(NC(=O)c2cc(N3C(=O)C=CC3=O)ccc2Cl)cc1C	8	-24	44	-2	60*	-5
COc1ccc(NC(=O)c2cccc3c(-c4ccc(O)c(OC)c4)coc23)cc1	33	-7	·	·	·	·
C[C@H]1COc2cccc(N3CCC[C@@H]3CO)c2S(=O)(=O)N1	6	2	·	·	·	·
COc1ccc(C(=O)/C=C/Nc2ccc(S(=O)(=O)Nc3cccc(C(C)=O)c3)cc2)cc1	79*	19	11	3	0	6
NC(=O)c1ccccc1OCC(=O)Nc1ccc(Cl)c(Cl)c1	12	-19	50	4	91*	-31
Cc1cc(C)cc(CC(=O)N2CCC2(C)C(=O)NS(=O)(=O)c2ccccc2Cl)c1 (stereo not given)	26	1	·	·	·	·
CC(=O)c1cccc(S(=O)(=O)N2CCC(C(=O)Nc3cccc(C(=O)NC4CC4)c3)CC2)c1	-17	62*	·	·	·	-6
C/C(=N\Nc1cc(C)nc(-c2ccccc2O)n1)c1ccccc1O	55*	16	-29	-1	-33	-13
N#Cc1c(Cl)nc(N/N=C/c2ccccc2)c(Cl)c1Cl	0	7	37	2	63*	-5

Screening data (PubChem)
